Test in all cases: DAPPL (digital affinity profiling via proximity ligation, sequencing); 10 mM Tris-HCl pH 7.5, 50 mM NaCl, 1 mM DTT, 4% glycerol, room temperature, 30 min; GST-TFs on glutathione beads, 16-mer random dsDNA library, 0.1% formaldehyde crosslink after washing; high values mean tight binding
What all share (settings): protein: recombinant; tags: N-terminal GST; dsDNA, one strand shown

The target of one assay is T1, FLI1 (Homo sapiens, UniProt Q01543 1-452).
T1 sequence: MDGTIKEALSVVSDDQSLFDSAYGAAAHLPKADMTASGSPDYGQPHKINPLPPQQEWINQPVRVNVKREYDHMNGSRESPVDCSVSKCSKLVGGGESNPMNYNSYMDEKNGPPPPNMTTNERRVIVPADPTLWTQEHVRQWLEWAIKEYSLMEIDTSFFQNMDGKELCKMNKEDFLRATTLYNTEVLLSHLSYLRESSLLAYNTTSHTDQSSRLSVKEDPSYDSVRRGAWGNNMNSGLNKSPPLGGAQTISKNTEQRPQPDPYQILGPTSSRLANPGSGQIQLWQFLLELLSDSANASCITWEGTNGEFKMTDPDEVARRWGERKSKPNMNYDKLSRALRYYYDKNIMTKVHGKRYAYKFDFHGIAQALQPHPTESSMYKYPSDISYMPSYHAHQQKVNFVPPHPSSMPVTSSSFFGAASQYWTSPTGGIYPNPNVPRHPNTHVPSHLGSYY
In outline:
(§1)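 Binding signal is each hexamer's read frequency for a factor divided by its frequency in the tag-only sample. The factors were GST-fused human transcription factors from yeast, captured on glutathione beads, DNA-barcoded and pooled with that sample. Pools were incubated with 200 nmole of a random double-stranded 16-mer DNA library in Tris/NaCl/DTT/glycerol buffer at room temperature for 30 min, then washed, crosslinked with 0.1% formaldehyde, proximity-ligated with BsaI/T4 ligase (1 h, 37 °C), PCR-amplified and sequenced on an Illumina NextSeq500.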

The next assay addresses T2, ELK1 (Homo sapiens, UniProt P19419 1-428).
T2 sequence: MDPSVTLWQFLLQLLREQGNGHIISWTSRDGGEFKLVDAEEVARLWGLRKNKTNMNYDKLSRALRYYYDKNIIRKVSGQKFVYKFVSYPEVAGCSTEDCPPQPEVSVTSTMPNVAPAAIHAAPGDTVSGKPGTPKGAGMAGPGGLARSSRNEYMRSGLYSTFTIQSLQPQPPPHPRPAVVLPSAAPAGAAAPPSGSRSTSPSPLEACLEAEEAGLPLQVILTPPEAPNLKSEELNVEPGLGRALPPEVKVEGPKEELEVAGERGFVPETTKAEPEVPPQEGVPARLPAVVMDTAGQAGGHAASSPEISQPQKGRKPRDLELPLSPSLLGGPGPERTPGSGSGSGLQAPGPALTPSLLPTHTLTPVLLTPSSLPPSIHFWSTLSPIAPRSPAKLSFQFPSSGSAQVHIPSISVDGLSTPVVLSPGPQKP
In outline: as §1

Another assay has as its target T3, GABPA (Homo sapiens, UniProt Q06546 1-454).
T3 sequence: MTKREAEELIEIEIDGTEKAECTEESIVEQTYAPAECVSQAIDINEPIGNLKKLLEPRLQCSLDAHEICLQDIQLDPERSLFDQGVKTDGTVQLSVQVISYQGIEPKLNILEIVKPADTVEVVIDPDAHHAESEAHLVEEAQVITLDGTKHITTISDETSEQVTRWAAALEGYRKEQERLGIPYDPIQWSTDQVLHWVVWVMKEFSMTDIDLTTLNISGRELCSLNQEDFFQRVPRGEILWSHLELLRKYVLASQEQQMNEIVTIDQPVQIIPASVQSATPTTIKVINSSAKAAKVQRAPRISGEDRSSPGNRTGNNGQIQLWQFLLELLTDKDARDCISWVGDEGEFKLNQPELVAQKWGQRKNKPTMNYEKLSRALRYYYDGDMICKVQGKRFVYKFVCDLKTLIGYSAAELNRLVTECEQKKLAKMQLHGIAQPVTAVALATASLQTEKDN
In outline: as §1

Another assay concerns the target T4, ERG (Homo sapiens, UniProt P11308 1-479).
T4 sequence: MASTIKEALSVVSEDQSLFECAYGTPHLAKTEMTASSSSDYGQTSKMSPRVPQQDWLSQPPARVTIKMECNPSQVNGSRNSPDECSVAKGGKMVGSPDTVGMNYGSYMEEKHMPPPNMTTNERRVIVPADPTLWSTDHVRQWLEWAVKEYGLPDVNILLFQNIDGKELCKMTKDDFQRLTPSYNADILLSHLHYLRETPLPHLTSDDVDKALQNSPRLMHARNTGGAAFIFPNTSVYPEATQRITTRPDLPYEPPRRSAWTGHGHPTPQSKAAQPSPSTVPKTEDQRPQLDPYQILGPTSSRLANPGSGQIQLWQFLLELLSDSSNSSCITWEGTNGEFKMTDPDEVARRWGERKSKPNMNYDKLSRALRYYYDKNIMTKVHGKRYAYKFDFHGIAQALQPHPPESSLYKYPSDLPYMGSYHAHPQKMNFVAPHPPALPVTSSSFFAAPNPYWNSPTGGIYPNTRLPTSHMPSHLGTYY
In outline:
as §1

The target of a further assay is ELF1 (Homo sapiens, UniProt P32519 1-619). In outline: as §1
The next assay concerns the target T5, EHF (Homo sapiens, UniProt Q9NZC4 1-300).
T5 sequence: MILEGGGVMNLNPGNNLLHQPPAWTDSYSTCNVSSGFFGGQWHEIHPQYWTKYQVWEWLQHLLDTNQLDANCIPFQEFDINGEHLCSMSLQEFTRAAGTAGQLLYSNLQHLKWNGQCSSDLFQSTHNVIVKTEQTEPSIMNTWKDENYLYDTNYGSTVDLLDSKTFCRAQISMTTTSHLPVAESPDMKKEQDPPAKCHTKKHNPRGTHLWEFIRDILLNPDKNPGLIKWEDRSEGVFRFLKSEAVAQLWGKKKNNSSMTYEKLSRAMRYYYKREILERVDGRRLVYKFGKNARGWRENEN
In outline:
as §1

In the next assay the target is SPI1 (Homo sapiens, UniProt P17947 1-270). The method in brief:
as §1

For the next assay, the target named is SPIB (Homo sapiens, UniProt Q01892 1-262). In outline: as §1
In the next assay the target is T6, ELK3 (Homo sapiens, UniProt P41970 1-407).
T6 sequence: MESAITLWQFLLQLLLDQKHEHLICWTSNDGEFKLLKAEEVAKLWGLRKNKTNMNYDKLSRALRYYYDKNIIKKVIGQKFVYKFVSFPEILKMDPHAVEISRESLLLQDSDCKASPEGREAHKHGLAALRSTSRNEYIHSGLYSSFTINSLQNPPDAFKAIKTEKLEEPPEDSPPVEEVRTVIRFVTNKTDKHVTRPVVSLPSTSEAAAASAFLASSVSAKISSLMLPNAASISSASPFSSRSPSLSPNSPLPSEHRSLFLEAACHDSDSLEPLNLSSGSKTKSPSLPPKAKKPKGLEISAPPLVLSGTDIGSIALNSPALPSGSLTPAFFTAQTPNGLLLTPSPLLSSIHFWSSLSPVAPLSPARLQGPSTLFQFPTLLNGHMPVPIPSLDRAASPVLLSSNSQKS
The method in brief: as §1

Another assay addresses T7, FEV (Homo sapiens, UniProt Q99581 1-238).
T7 sequence: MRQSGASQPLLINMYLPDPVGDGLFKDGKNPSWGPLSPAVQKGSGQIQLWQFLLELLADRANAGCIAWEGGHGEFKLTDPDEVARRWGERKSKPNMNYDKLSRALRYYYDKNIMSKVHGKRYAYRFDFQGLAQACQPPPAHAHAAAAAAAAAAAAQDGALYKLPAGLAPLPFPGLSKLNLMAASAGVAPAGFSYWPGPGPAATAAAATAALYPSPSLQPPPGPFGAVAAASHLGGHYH
The method in brief: as §1

Another assay addresses ETV5 (Homo sapiens, UniProt P41161 1-510). The method in brief:
as §1

A further assay deals with T8, SPIC (Homo sapiens, UniProt Q8N5J4 1-248).
T8 sequence: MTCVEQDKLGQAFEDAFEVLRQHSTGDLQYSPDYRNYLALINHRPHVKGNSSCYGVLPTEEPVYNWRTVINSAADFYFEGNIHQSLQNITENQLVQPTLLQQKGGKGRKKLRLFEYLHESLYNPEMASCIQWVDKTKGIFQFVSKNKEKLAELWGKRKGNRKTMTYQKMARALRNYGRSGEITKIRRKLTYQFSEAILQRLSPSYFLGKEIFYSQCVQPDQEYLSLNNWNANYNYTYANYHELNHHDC
The method in brief: as §1

A further assay concerns the target ELF4 (Homo sapiens, UniProt Q99607 1-663). The method in brief:
as §1

The target of the next assay is T9, ELK4 (Homo sapiens, UniProt P28324-2 1-405).
T9 sequence: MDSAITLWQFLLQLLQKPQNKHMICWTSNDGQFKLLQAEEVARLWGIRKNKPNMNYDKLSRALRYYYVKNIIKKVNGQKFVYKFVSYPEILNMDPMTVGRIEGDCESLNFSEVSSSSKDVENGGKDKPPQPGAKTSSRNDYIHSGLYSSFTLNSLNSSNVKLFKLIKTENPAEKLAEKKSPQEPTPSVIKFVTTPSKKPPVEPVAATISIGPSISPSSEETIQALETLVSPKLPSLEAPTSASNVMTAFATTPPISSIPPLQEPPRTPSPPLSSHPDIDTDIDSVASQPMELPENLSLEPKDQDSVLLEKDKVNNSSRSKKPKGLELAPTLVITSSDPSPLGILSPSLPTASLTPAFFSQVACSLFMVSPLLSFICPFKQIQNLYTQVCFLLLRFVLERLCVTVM
In outline: as §1

A further assay addresses T10, ETV2 (Homo sapiens, UniProt O00321 1-342).
T10 sequence: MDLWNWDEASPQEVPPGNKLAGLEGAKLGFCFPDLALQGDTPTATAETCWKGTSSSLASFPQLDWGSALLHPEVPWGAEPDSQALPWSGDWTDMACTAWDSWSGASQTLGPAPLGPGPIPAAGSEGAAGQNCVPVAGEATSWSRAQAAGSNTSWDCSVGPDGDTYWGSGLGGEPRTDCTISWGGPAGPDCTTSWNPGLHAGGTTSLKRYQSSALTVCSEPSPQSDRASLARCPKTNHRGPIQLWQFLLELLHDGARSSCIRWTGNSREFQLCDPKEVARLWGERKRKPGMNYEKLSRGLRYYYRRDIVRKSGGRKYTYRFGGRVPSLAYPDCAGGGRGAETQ
In outline: as §1

A further assay has as its target T11, ELF3 (Homo sapiens, UniProt P78545 1-371).
T11 sequence: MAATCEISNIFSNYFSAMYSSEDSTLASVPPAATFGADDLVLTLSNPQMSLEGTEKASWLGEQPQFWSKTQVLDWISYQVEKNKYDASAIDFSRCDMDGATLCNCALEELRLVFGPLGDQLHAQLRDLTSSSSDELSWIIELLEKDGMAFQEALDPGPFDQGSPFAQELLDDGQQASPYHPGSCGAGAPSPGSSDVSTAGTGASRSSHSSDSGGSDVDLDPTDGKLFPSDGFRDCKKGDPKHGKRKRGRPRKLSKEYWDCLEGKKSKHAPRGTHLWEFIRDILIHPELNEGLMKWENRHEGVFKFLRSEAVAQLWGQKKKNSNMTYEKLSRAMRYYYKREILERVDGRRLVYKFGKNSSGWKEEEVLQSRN
In outline: as §1

A further assay has as its target CRX (Homo sapiens, UniProt O43186 1-299). The method in brief: as §1
For another assay, the target named is ETV1 (Homo sapiens, UniProt P50549 1-477). The method in brief:
as §1

Sequence of ETV5 (P41161 whole entry): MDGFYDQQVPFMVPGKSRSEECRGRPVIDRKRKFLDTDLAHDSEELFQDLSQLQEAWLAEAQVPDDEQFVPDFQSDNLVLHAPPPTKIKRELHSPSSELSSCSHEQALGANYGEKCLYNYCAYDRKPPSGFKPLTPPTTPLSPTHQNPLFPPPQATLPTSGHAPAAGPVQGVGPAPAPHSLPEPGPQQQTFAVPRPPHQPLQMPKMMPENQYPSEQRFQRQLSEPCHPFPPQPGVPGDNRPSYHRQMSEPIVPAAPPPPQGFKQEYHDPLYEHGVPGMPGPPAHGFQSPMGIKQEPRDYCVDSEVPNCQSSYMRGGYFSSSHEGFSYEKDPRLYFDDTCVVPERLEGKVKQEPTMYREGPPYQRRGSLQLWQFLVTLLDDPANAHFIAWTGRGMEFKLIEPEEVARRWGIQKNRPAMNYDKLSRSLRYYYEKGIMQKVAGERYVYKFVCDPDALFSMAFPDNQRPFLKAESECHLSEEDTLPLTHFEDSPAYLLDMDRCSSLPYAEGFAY
Sequence of SPIB (Q01892 whole entry): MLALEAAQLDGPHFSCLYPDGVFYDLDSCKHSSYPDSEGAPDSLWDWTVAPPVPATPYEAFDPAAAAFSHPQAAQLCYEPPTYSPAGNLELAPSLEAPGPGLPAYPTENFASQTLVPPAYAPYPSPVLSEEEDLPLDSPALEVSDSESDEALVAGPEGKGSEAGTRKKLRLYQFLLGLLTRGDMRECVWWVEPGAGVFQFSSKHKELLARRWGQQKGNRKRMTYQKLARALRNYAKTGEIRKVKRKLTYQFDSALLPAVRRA
Sequence of CRX (O43186 whole entry): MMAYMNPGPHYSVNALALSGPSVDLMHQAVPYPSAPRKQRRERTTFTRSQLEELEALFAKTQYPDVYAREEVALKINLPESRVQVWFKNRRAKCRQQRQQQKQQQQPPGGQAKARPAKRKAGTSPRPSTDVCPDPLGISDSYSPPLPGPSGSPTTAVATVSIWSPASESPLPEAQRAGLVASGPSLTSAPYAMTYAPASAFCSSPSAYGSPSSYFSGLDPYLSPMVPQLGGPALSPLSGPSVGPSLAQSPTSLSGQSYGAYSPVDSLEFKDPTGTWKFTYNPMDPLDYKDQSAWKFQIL
Sequence of ETV1 (P50549 whole entry): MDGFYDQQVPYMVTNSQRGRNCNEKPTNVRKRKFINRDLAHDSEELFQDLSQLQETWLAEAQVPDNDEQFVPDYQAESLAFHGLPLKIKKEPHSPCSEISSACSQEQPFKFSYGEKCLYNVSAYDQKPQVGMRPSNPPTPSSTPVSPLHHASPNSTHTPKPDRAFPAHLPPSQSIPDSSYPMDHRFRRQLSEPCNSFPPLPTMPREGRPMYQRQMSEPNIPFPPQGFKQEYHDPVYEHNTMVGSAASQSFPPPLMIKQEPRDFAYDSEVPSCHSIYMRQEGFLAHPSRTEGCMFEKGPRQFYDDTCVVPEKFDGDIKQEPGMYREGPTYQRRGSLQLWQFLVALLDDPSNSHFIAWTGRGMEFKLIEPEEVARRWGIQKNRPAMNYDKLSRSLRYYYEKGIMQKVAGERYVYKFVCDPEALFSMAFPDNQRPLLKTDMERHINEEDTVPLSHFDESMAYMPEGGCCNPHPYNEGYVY
Sequence of ELF4 (Q99607 whole entry): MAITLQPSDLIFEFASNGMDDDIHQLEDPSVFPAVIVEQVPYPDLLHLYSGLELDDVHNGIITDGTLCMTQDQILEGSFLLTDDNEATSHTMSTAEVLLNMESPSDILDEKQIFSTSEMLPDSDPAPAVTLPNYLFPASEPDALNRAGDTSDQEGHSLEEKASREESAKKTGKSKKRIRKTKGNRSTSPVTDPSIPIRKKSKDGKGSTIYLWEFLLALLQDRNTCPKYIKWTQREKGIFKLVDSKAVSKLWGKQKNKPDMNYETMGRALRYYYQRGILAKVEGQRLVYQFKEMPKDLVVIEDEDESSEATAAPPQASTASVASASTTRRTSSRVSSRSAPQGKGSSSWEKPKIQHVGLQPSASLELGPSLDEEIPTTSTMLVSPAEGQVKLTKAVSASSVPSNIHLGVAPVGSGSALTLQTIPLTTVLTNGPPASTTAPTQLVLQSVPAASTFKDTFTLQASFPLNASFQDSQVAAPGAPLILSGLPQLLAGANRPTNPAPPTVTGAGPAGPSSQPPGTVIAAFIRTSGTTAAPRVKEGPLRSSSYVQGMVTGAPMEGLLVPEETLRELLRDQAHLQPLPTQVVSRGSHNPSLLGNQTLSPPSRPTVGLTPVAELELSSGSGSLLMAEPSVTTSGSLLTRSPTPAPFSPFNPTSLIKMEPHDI
Sequence of ELF1 (P32519 whole entry): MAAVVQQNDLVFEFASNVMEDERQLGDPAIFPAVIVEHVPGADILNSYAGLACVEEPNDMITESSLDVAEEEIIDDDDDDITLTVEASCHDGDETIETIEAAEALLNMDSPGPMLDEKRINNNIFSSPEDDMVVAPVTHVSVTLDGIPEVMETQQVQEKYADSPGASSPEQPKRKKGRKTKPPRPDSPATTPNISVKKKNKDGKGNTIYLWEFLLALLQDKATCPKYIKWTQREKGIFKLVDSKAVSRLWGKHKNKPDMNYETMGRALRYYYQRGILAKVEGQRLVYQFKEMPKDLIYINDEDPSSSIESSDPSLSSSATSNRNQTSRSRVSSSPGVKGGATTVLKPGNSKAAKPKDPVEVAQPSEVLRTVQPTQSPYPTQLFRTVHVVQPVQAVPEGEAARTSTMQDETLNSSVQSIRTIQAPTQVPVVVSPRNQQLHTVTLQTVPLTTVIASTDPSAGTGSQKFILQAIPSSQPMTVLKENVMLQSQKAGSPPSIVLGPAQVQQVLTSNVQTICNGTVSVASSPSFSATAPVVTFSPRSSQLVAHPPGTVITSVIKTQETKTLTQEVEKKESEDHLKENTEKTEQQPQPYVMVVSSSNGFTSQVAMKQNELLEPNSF

As to CCCTTG, the binding signal in the assay with FLI1 is 1.14 fold enrichment (6-mer frequency, TF over GST control); with ELK1, 1.21 fold enrichment (6-mer frequency, TF over GST control); in the assay with GABPA, 1.24 fold enrichment (6-mer frequency, TF over GST control); with ERG it was 1.23 fold enrichment (6-mer frequency, TF over GST control); with ELF1, 1.3 fold enrichment (6-mer frequency, TF over GST control); with EHF it was 1.22 fold enrichment (6-mer frequency, TF over GST control). Besides, the binding signal was 1.16 fold enrichment (6-mer frequency, TF over GST control) in the assay with SPI1; 1.19 fold enrichment (6-mer frequency, TF over GST control) in the assay with SPIB; 1.2 fold enrichment (6-mer frequency, TF over GST control) in the assay with ELK3; 1.16 fold enrichment (6-mer frequency, TF over GST control) with FEV; 1.11 fold enrichment (6-mer frequency, TF over GST control) with ETV5; 1.26 fold enrichment (6-mer frequency, TF over GST control) with SPIC. Further, the binding signal in the assay with ELF4 is 1.25 fold enrichment (6-mer frequency, TF over GST control); with ELK4, 1.2 fold enrichment (6-mer frequency, TF over GST control); with ETV2, 1.23 fold enrichment (6-mer frequency, TF over GST control); in the assay with ELF3, 1.19 fold enrichment (6-mer frequency, TF over GST control); in the assay with CRX, 1.01 fold enrichment (6-mer frequency, TF over GST control); with ETV1, 1.19 fold enrichment (6-mer frequency, TF over GST control).

For TCCGTT, the binding signal with FLI1 was 1.44 fold enrichment (6-mer frequency, TF over GST control); with ELK1, 1.61 fold enrichment (6-mer frequency, TF over GST control); with GABPA, 1.42 fold enrichment (6-mer frequency, TF over GST control); with ERG it was 1.68 fold enrichment (6-mer frequency, TF over GST control); with ELF1, 1.34 fold enrichment (6-mer frequency, TF over GST control); with EHF, 1.4 fold enrichment (6-mer frequency, TF over GST control). The binding signal was 1.53 fold enrichment (6-mer frequency, TF over GST control) with SPI1; 1.53 fold enrichment (6-mer frequency, TF over GST control) with SPIB; 1.54 fold enrichment (6-mer frequency, TF over GST control) with ELK3; 1.71 fold enrichment (6-mer frequency, TF over GST control) with FEV; 1.49 fold enrichment (6-mer frequency, TF over GST control) in the assay with ETV5; 1.62 fold enrichment (6-mer frequency, TF over GST control) with SPIC. The binding signal is 1.25 fold enrichment (6-mer frequency, TF over GST control) in the assay with ELF4; 1.48 fold enrichment (6-mer frequency, TF over GST control) with ELK4; 1.44 fold enrichment (6-mer frequency, TF over GST control) with ETV2; 1.35 fold enrichment (6-mer frequency, TF over GST control) in the assay with ELF3; 1.13 fold enrichment (6-mer frequency, TF over GST control) in the assay with CRX; 1.36 fold enrichment (6-mer frequency, TF over GST control) in the assay with ETV1.

The values are drawn from PMC7862700, “An all-to-all approach to the identification of sequence-specific readers for epigenetic DNA modifications on cytosine”.
